Each structure is given as a SMILES string. Records with an inconclusive call do not appear. Activity calls are given as the source filed them. Rule for the calls, unless noted: active = hit-call score of the fitted dose curve at least 0.9, where 1 is the maximum; inactive = score below 0.9.

The results in this text go back to PubChem BioAssay (EPA / NIEHS).

Chain of Steroid hormone receptor ERR1 (Homo sapiens) (P11474 whole entry, looked up, the tested form may be a part): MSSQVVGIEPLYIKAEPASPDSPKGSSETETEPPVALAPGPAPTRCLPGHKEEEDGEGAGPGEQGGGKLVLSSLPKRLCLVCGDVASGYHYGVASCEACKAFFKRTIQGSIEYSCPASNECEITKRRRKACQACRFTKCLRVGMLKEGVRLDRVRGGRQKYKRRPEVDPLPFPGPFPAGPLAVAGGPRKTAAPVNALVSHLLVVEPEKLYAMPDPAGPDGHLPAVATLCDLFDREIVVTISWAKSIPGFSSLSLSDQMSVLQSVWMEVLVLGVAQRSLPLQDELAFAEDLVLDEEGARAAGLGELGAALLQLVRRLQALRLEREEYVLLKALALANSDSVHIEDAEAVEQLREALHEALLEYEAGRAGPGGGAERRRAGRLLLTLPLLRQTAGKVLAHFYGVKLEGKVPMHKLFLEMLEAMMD
Chain of X-box-binding protein 1 (Homo sapiens) (P17861 whole entry, looked up): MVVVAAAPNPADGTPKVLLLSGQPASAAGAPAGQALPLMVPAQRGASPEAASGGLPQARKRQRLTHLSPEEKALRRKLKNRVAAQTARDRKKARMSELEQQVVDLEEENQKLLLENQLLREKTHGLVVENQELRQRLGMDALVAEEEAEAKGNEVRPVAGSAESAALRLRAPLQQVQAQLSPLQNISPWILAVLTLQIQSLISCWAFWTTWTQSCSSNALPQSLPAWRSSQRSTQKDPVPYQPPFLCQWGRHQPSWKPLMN
Chain of Nuclear receptor subfamily 1 group I member 3 (Homo sapiens) (Q14994 whole entry, looked up, the tested form may be a part): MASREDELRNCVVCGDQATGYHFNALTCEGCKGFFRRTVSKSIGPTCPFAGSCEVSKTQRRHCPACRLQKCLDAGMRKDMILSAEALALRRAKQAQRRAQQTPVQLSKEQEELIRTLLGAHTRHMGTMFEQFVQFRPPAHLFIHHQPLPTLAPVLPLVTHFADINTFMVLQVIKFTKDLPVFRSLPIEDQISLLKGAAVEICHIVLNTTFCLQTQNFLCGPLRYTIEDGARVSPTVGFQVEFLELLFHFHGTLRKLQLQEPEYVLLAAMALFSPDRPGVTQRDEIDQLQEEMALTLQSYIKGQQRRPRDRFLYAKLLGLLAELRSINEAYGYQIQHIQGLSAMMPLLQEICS

Test system in the first assay: not listed separately
The assay is described as follows: ATG_TGFb_CIS: Attagene CIS-FACTORIAL HepG2 Assay for human Transforming Growth Factor (TGF) (AID 2282967). Particulars: HepG2 Attagene CIS TGFb reporter, mRNA transcription; actives raise or lower the signal. Summed up: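 Endogenous TGFB1-linked transcription factor activity read as reporter mRNA via RT-PCR and capillary electrophoresis, 24 h after dosing transiently transfected HepG2 cells. Gain or loss of signal fitted relative to DMSO.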
On to `CC1(C)C(=O)N(Cl)C(=O)N1Br`, for which the molecule was called inactive.
Same read-out and setting: as for `CCC(=O)O[C@@H]1C[C@H]2CC[C@]1(C)C2(C)C`, the entry is “inactive”.
On to `CC(C)CCCCCCc1ccc(OCCOCCO)cc1`, for which the molecule was called inactive.
On the same count and under the same terms, under `CCCCCCCCCCCCCCCC(=O)OC/C=C(C)/C=C/C=C(C)/C=C/C1=C(C)CCCC1(C)C` stands “inactive”; under `Cc1cc(CCC(=O)OCCOCCOCCOC(=O)CCc2cc(C)c(O)c(C(C)(C)C)c2)cc(C(C)(C)C)c1O`, “inactive”; under `C=C[Si]1(C)O[Si](C)(C=C)O[Si](C)(C=C)O[Si](C)(C=C)O1` (stereo not given), “inactive”.
Same read-out and setting: under `CCCCSCCCC` stands “inactive”; under `CC(CN=Cc1ccccc1O)N=Cc1ccccc1O` (stereo not given), “inactive”; under `CCc1ccc(O)c(OC)c1`, “inactive”.
Same read-out and setting: under `C/C=C(\C)C(=O)OCCc1ccccc1` stands “inactive”; under `Nc1ccccc1[N+](=O)[O-]`, “inactive”; under `CC(C)NCC(O)COc1ccc(CC(N)=O)cc1` (stereo not given), “inactive”.
As for `O=CN1CCOCC1`, the result was inactive.

The target in another assay is Nuclear receptor subfamily 1 group I member 3 (Homo sapiens) (UniProt Q14994). The assay is described as follows: ATG_CAR_TRANS: Attagene TRANS-FACTORIAL HepG2 Assay for human Constitutive Androstane Receptor (CAR) (AID 2282969; active = hit-call score of the fitted dose curve at least 0.9, where 1 is the maximum;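 note: activators raise reporter mRNA above DMSO so AC50 marks induction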). Particulars: HepG2 Attagene TRANS-FACTORIAL CAR reporter. Summed up:
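Transiently transfected HepG2, multiplex TRANS reporters (CAR-Gal4 chimera driving GAL4-UAS reporter). 24 h dosing. Readout: reporter transcript by RT-PCR + capillary electrophoresis, fluorescence intensity; positive direction vs DMSO.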
For `Nc1ccn([C@H]2CS[C@@H](CO)O2)c(=O)n1`, the molecule was called inactive.
The same measure, in the same setting: as for `Cc1cc(C)nc(NS(=O)(=O)c2ccc(N)cc2)n1`, the entry is “inactive”.
The same measure, in the same setting: under `CC1(C)CCC[C@]2(C)[C@H]3CCO[C@]3(C)CC[C@@H]12` stands “inactive”; under `O=c1c(O)c(-c2ccc(O)cc2)oc2cc(O)cc(O)c12`, “inactive”.
A word on the AC50: it is the midpoint of the concentration-response curve, whichever way the signal moves. Take `CC(C)(C)C1=CC(=O)C(C(C)(C)C)=CC1=O`: the AC50 is 20.1 µM (active).
Turning to `CC(Oc1cc(Cl)ccc1Cl)C(=O)O` (stereo not given), the molecule was called inactive.
Regarding `CC1=CC[C@@]23C[C@@H]1C(C)(C)[C@@H]2CC[C@H]3C`, the result was inactive.
On the same count and under the same terms, under `CCCCCCC(C)(C)S` stands “inactive”; under `CN(C)CCOC(C)(c1ccccc1)c1ccccn1` (stereo not given), “inactive”.
Still for that read-out and setting: under `CC(C)C[C@H](NC(=O)OCC1c2ccccc2-c2ccccc21)C(=O)O` stands “inactive”.
Still for that read-out and setting: under `N#Cc1cscn1` stands “inactive”; under `CC/C=C\CC/C=C/CO`, “inactive”.
Regarding `C=CCN(CC=C)CC=C`, the outcome was inactive.
As for `C=Cc1ccc(C(C)(C)C)cc1`, the molecule was classed as inactive.
Turning to `C=CCCCCCCCCCC`, the molecule was classed as inactive.
On the same count and under the same terms, as for `CC1(C)C2=CCCC(C)(C)[C@]23CC[C@H]1C3`, the entry is “inactive”; as for `CC1(C)C(=O)N(Cl)C(=O)N1Br`, “inactive”; as for `CCC(=O)O[C@@H]1C[C@H]2CC[C@]1(C)C2(C)C`, “inactive”.
Same read-out and setting: under `CCCCCCCCCCCCCCCC(=O)OC/C=C(C)/C=C/C=C(C)/C=C/C1=C(C)CCCC1(C)C` stands “inactive”.
On the same count and under the same terms, as for `Cc1cc(CCC(=O)OCCOCCOCCOC(=O)CCc2cc(C)c(O)c(C(C)(C)C)c2)cc(C(C)(C)C)c1O`, the entry is “inactive”; as for `C=C[Si]1(C)O[Si](C)(C=C)O[Si](C)(C=C)O[Si](C)(C=C)O1` (stereo not given), “inactive”; as for `CCCCSCCCC`, “inactive”.
Regarding `CC(CN=Cc1ccccc1O)N=Cc1ccccc1O` (stereo not given), the call was inactive.
Take `CCc1ccc(O)c(OC)c1`: the molecule was classed as inactive.
`C/C=C(\C)C(=O)OCCc1ccccc1`: the outcome was inactive.

The target in another assay is Estrogen receptor (Homo sapiens) (UniProt P03372). The assay is described as follows: ATG_ERa_TRANS: Attagene TRANS-FACTORIAL HepG2 Assay for human Estrogen Receptor alpha (ERa) (AID 2282970; active = hit-call score of the fitted dose curve at least 0.9, where 1 is the maximum). Conditions: HepG2 Attagene TRANS ERa GAL4 reporter, mRNA. Summed up: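 One of 30 multiplexed endpoints from a HepG2 TRANS system, this one reports ERa-Gal4-driven reporter mRNA. Transcripts were quantified 24 hours post-dosing by fluorescent RT-PCR and capillary electrophoresis, with activity scored as induction over DMSO.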
Chain of Estrogen receptor (Homo sapiens) (P03372 whole entry, looked up, the tested form may be a part): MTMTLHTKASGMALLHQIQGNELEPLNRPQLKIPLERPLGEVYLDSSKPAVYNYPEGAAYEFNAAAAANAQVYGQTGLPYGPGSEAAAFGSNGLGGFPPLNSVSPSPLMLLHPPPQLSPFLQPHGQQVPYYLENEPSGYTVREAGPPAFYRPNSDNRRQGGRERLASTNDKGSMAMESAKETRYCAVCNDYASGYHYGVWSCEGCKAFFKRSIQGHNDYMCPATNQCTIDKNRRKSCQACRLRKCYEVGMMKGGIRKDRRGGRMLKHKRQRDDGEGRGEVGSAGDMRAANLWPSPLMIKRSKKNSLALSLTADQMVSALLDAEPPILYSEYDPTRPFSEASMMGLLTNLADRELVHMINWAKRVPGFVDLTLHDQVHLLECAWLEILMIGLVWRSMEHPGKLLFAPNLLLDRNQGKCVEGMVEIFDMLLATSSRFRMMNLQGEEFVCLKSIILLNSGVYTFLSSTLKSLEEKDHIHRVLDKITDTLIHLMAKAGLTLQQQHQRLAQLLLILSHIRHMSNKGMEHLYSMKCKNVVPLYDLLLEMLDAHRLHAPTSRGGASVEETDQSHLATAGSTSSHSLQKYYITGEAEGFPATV
With `Cc1[nH]c(=O)c(C#N)cc1-c1ccncc1`, the result was inactive.
The same measure, in the same setting: as for `O=[N+]([O-])c1cccc(Cl)c1`, the entry is “inactive”; as for `Nc1c(S(=O)(=O)O)cc(Br)c2c1C(=O)c1ccccc1C2=O`, “inactive”.
On the same count and under the same terms, under `CC(C)CCCCCCc1ccc(OCCOCCO)cc1` stands “inactive”.
Take `CC(C)NCC(O)COc1ccc(CC(N)=O)cc1` (stereo not given): the result was inactive.
The same measure, in the same setting: as for `O=CN1CCOCC1`, the entry is “inactive”.

The next assay addresses Steroid hormone receptor ERR1 (Homo sapiens) (UniProt P11474). The experiment in a line: ATG_ERRa_TRANS: Attagene TRANS-FACTORIAL HepG2 Assay for human Estrogen-Related Receptor alpha (ERRa) (AID 2282971; active = hit-call score of the fitted dose curve at least 0.9, where 1 is the maximum). Conditions: HepG2 Attagene TRANS reporter, ERRa transactivation. Summed up:
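HepG2 cells transiently transfected with multiplexed GAL4-UAS reporter units reading chimeric ERRa-Gal4 activity; 24 h compound exposure. Reporter mRNA measured by RT-PCR, 6-FAM labelling, HpaI digest and capillary electrophoresis; gain of signal fitted versus DMSO baseline.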
Regarding `CCCCOC(=O)CCCCCCCC(=O)OCCCC`, the result was inactive.
Regarding `O=[N+]([O-])c1cccc(Cl)c1`, the call was inactive.
The same measure, in the same setting: under `CC(C)(N=C=O)c1cccc(C(C)(C)N=C=O)c1` stands “inactive”; under `CN(C)c1ccncc1`, “inactive”.
Still for that read-out and setting: as for `CC(=O)OCCCc1ccccc1`, the entry is “inactive”; as for `C[C@@H]1CCN(C(=O)[C@H](CCCN=C(N)N)NS(=O)(=O)c2cccc3c2NC[C@H](C)C3)[C@@H](C(=O)O)C1`, “inactive”.
The same measure, in the same setting: under `OCCCCC(O)CO` (stereo not given) stands “inactive”; under `Nc1ccccc1[N+](=O)[O-]`, “inactive”.

The next assay has as its target X-box-binding protein 1 (Homo sapiens) (UniProt P17861). The assay is described as follows: ATG_Xbp1_CIS: Attagene CIS-FACTORIAL HepG2 Assay for human X-box Binding Protein 1 (XBP1) (AID 2282972). Particulars: HepG2 XBP1 cis-element reporter, Attagene multiplex; actives raise or lower the signal. In a few lines: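 Multiplexed cis-reporter readout in transfected HepG2 liver cells. Exposure lasted 24 hours. Activity in either direction was fitted against DMSO as negative control and baseline.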
As to `Nc1ccn([C@H]2CS[C@@H](CO)O2)c(=O)n1`, the call was inactive.
On the same count and under the same terms, as for `Cc1cc(C)nc(NS(=O)(=O)c2ccc(N)cc2)n1`, the entry is “inactive”; as for `CC1(C)CCC[C@]2(C)[C@H]3CCO[C@]3(C)CC[C@@H]12`, “inactive”.
As to `O=c1c(O)c(-c2ccc(O)cc2)oc2cc(O)cc(O)c12`, the outcome was inactive.
Same read-out and setting: under `CC(C)(C)C1=CC(=O)C(C(C)(C)C)=CC1=O` stands “inactive”; under `CCCCOC(=O)CCCCCCCC(=O)OCCCC`, “inactive”; under `Cc1[nH]c(=O)c(C#N)cc1-c1ccncc1`, “inactive”.
The same measure, in the same setting: under `CC(Oc1cc(Cl)ccc1Cl)C(=O)O` (stereo not given) stands “inactive”.
On the same count and under the same terms, as for `CC1=CC[C@@]23C[C@@H]1C(C)(C)[C@@H]2CC[C@H]3C`, the entry is “inactive”; as for `O=[N+]([O-])c1cccc(Cl)c1`, “inactive”.
In the case of `CC(C)(N=C=O)c1cccc(C(C)(C)N=C=O)c1`, the molecule was called inactive.
Same read-out and setting: as for `CN(C)c1ccncc1`, the entry is “inactive”.
Same read-out and setting: as for `CN(C)CCOC(C)(c1ccccc1)c1ccccn1` (stereo not given), the entry is “inactive”; as for `CC(=O)OCCCc1ccccc1`, “inactive”.
`CC(C)C[C@H](NC(=O)OCC1c2ccccc2-c2ccccc21)C(=O)O`: the result was inactive.
The same measure, in the same setting: as for `C[C@@H]1CCN(C(=O)[C@H](CCCN=C(N)N)NS(=O)(=O)c2cccc3c2NC[C@H](C)C3)[C@@H](C(=O)O)C1`, the entry is “inactive”; as for `N#Cc1cscn1`, “inactive”.
For `Nc1c(S(=O)(=O)O)cc(Br)c2c1C(=O)c1ccccc1C2=O`, the molecule was called inactive.
Same read-out and setting: under `CC/C=C\CC/C=C/CO` stands “inactive”; under `C=CCN(CC=C)CC=C`, “inactive”.
Still for that read-out and setting: under `OCCCCC(O)CO` (stereo not given) stands “inactive”; under `CC1(C)C2=CCCC(C)(C)[C@]23CC[C@H]1C3`, “inactive”; under `CC1(C)C(=O)N(Cl)C(=O)N1Br`, “inactive”.
The same measure, in the same setting: under `CC(C)CCCCCCc1ccc(OCCOCCO)cc1` stands “inactive”; under `CCCCCCCCCCCCCCCC(=O)OC/C=C(C)/C=C/C=C(C)/C=C/C1=C(C)CCCC1(C)C`, “inactive”.
Consider `Cc1cc(CCC(=O)OCCOCCOCCOC(=O)CCc2cc(C)c(O)c(C(C)(C)C)c2)cc(C(C)(C)C)c1O`, for which the molecule was called inactive.
Still for that read-out and setting: as for `C=C[Si]1(C)O[Si](C)(C=C)O[Si](C)(C=C)O[Si](C)(C=C)O1` (stereo not given), the entry is “inactive”; as for `CC(CN=Cc1ccccc1O)N=Cc1ccccc1O` (stereo not given), “inactive”; as for `CCc1ccc(O)c(OC)c1`, “inactive”.
The same measure, in the same setting: as for `C/C=C(\C)C(=O)OCCc1ccccc1`, the entry is “inactive”.
`Nc1ccccc1[N+](=O)[O-]`: the molecule was classed as inactive.
Still for that read-out and setting: as for `CC(C)NCC(O)COc1ccc(CC(N)=O)cc1` (stereo not given), the entry is “inactive”; as for `O=CN1CCOCC1`, “inactive”.
